HPGD block – blocks human HPGD enzyme activity; P15428; purified HPGD, NADH fluorescence kinetic, PGE2 substrate; Potency, µM, without a hit: top-dose activity change, negative = inhibition, most hits filed as inhibitors; hit rate 4.3% among 150,000; AID 894; active = well fitted inhibition curve with a large enough effect, not every such curve was filed as active; inconclusive = small, poorly fitted or top-dose-only effect, or another doubt; inactive = no such curve, though single readings can be large or run the other way
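NADH formation kinetics: reaction with 30 uM PGE2 and 1 mM NAD+ (final), 20 nM enzyme, Tris-HCl pH 8 with Tween 20, after 15 min compound preincubation at room temperature. Fluorescence change, last versus first of five reads.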
JMJD2E inh – JMJD2E (human) inhibition | Potency, µM (titrated, usually from 57.1 µM), without a hit: at the top dose activity change, negative = inhibition, hits mostly inhibitors | B2RXH2 | hit rate 1.6% among 230,000 | JMJD2E catalytic domain, FDH-coupled NADH fluorescence (FDH is formaldehyde dehydrogenase);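 also: 0% = wells with enzyme and -100% = buffer wells without enzyme; nearly all actives have a fitted effect of over 50% in size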
Tau fibril FP – inhibitors of human tau fibril formation. hit rate 0.39% among 280,000. Potency, µM (series often up to 57.7 µM), inactives show at the top dose activity, negative = inhibition, most hits filed as inhibitors. AID 1468. K18 P301L tau heparin fibrillization, Alexa594 FP, 6 h. P10636; also: nearly all actives have a fitted effect of over 55% in size
Target sequence (P10636 561-689 P618L limits assumed): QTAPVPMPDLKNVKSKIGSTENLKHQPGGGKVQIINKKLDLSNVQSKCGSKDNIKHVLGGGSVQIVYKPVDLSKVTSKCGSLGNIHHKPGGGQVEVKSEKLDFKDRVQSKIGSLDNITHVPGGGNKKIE
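Heparin (20 uM) drove fibril formation of recombinant tau K18 P301L, 15 uM unlabeled with 0.24 uM Alexa 594 label, for 6 hr at 37 C in 100 mM sodium acetate pH 7. Fluorescence polarization (555/632 nm) read 1 hr after 30 uM ThT.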
ALDH1A1 block – ALDH1A1 (human) enzyme inhibition; hit rate 7.3% among 220,000; Potency, µM (series often up to 75.3 µM), inactives show at the top dose activity, negative = inhibition, most hits filed as inhibitors; P00352; Purified ALDH1A1, NADH fluorescence, propionaldehyde substrate; active = well fitted inhibition curve with a large enough effect, not every such curve was filed as active; inconclusive = small, poorly fitted or top-dose-only effect, or another doubt; inactive = no such curve, though single readings can be large or run the other way;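 also: plate controls were no enzyme wells and a reference inhibitor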
Target sequence (P00352 whole entry, looked up): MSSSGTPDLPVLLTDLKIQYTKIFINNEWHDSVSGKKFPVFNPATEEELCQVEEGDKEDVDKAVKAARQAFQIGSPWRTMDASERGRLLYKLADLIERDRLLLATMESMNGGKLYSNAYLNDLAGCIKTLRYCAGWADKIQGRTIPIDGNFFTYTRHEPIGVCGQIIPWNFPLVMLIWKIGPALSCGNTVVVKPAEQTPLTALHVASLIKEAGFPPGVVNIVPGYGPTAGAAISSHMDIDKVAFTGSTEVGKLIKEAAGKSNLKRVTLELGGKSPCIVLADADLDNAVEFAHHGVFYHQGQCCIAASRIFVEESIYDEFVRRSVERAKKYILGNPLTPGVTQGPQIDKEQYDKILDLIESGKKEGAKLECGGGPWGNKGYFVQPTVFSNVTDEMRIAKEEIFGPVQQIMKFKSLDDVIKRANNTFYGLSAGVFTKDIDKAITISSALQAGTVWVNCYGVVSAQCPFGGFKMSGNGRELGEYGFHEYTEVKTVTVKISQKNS
Tau ThT inhib – tau fibrillization inhibition (ThT binding). P10636. recombinant tau K18 P301L, heparin-induced fibrillization, ThT fluorescence. Potency, µM (highest dose often 57.4 µM), for inactives: at the top dose activity, negative = inhibition, hits mostly inhibitors. hit rate 2.1% among 270,000. AID 1460; also: nearly all actives have a fitted effect of over 55% in size
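Using a mix of unlabeled (15 uM) and Alexa 594-labeled (0.24 uM) tau K18 P301L, heparin-triggered fibrillization over 6 hr at 37 C was scored by ThT fluorescence.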
Tau fluor counter – counter-screen for tau fibril formation inhibitors; tau K18 P301L Alexa594 fluorescence, heparin fibrillization; Potency, µM (top dose mostly 57.7 µM), for the others: at the top dose activity change, negative = decrease; hit rate 0.93% among 280,000; AID 1463; also: nearly all actives have a fitted effect of over 55% in size
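Human tau K18 P301L (15 uM unlabeled, 0.24 uM Alexa 594-labeled) in 100 mM sodium acetate pH 7 with 20 uM heparin, 6 hr at 37 C. ThT 30 uM added, 1 hr ambient; Alexa 594 FP and total fluorescence read at 555/632 nm.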
* hit, by the source's call; u = inconclusive; x = no result shown; [ ] = dose if it differs, or a comment. In the library only some 9.9% were active in any assay of this set; here they are far more common. Unless noted, calls follow the shape of the dose curve; as a rule, active = well fitted curve in the direction sought with a large enough effect; inconclusive = small, poorly fitted or top-dose-only effect, or another doubt; inactive = no such curve, though single readings can be large; an effect the other way counts as inactive or inconclusive. Unless noted, % is scaled to controls: 0 for no effect and ±100 for the full control effect; potency is read from the fitted curve at half-maximal effect.

SMILES | HPGD block | JMJD2E inh | Tau fibril FP | ALDH1A1 block | Tau ThT inhib | Tau fluor counter
Cc1cn2c(=O)cc(COc3ccc(NC(=O)COc4ccccc4)cc3)nc2s1 | x | x | -11% | x | u | -5%
CS(=O)(=O)N1CCc2cc(C(=O)N3CCOCC3)ccc21 | -18% | 4% | -7% | 15% | -10% | -1%
Cc1nnc(SCCCN2C(=O)c3ccccc3C2=O)o1 | -11% | 8% | -5% | -7% | -7% | -5%
CN(C)c1ccc(C2C=C(c3ccc(Cl)cc3OC(F)F)Nc3ncnn32)cc1 (stereo unspecified) | -9% | -27% | u | 20µM* | -15% | u
O=C(NCc1cccc(F)c1)C1=Cc2cc(Br)ccc2OC1 | x | x | -14% | x | -7% | -29%
CCCCOc1ccc(Cn2c(=O)oc3ccc(C)cc32)cc1 | x | x | -12% | x | 5% | -2%
CCn1c(CCCc2nc3c([nH]2)c(=O)n(C)c(=O)n3C)nc2c1c(=O)n(C)c(=O)n2C | -5% | x | x | 3%[13.5 µM] | x | x
CCOC(=O)c1sc(NC(=O)c2cccnc2)c(C#N)c1C | -19% | 3% | 5% | -8% | -18% | -12%
COc1cccc(C(=O)/C=C/c2ccc(SC)cc2)c1 | -19% | -4% | 16% | 16µM* | u | -2%
NC(=O)N1CCN(C(=O)c2ccco2)CC1 | -14% | -7% | -3% | 20µM* | -12% | -4%
O=C1N=C(N2CCOCC2)S/C1=C\c1ccccc1OS(=O)(=O)c1ccccc1 | x | 5% | 6% | x | 2% | -1%
Cn1cc(CN2CCc3ccccc3C2)c2ccccc21 | -16% | -7% | 7% | 14µM* | -5% | -1%
CCn1c(-c2csc3c2CCCC3)n[nH]c1=S | 25µM* | -19% | -6% | u | -8% | -5%
CN(C)S(=O)(=O)N1CCN(c2ccc([N+](=O)[O-])c(N3CCCCC3)c2)CC1 | x | -12% | 3% | 4µM* | u | -27%
O=c1[nH]c2cc3c(cc2cc1CN(Cc1cccnc1)Cc1nnnn1Cc1ccco1)OCCO3 | u | u | 2% | u | -12% | -8%
O=C(CNc1ccc2c(c1)OCO2)N/N=C\c1cn(Cc2ccccc2)c2ccccc12 | -16% | -12% | 2% | 4.5µM* | u | 10µM*[quencher]
CCOC(=O)c1ccc(N2C(=O)CC(Nc3ccc(O)cc3)C2=O)cc1 (stereo unspecified) | x | -6% | -6% | x | x | -19%
CCOC(=O)c1[nH]c(C)c(C(=O)OCC(=O)Nc2sc3c(c2C#N)CCCCC3)c1C | x | 1% | -4% | 0% | 2% | -9%
CCN(CC)S(=O)(=O)c1cc(C(=O)Nc2ccccc2[N+](=O)[O-])ccc1Cl | -7% | -4% | u | -11% | -15% | u
CCOC(=O)c1sc(NC(=O)CCN2CCN(CC)CC2)c(C(=O)OCC)c1C | x | -1% | 0% | 10µM* | 16% | 11%
CCOC(=O)c1sc(=S)n(C)c1N | -16% | 1% | -6% | -2% | -11% | -14%
Cn1ncc2c(NNC(=O)C3CCCCC3)ncnc21 | x | 1% | 2% | 5% | -1% | -3%
O=S(=O)(c1cccc(NC(=S)N2CCN(c3cccc(Cl)c3)CC2)c1)C(F)F | -9% | -8% | u | u | -15% | u
Cc1cc(C)n(-c2nc3ccccc3nc2Nc2ccc(N(C)C)cc2)n1 | x | x | u | x | u | 18µM*[quencher]
CO[C@@H]1COC(=O)[C@H](C)NC(=O)[C@@H](C)COC(=O)[C@H](C)NC(=O)C/C=C\[C@H]1C | x | x | -4%[11.6 µM] | 8%[13.5 µM] | -5%[11.5 µM] | -3%[11.6 µM]
SMILES | HPGD block | JMJD2E inh | Tau fibril FP | ALDH1A1 block | Tau ThT inhib | Tau fluor counter
CC1CCc2c(C(=O)Nc3nccs3)csc2C1 (stereo unspecified) | 7.1µM* | -17% | 2% | 2% | -6% | -15%
CCOCCCNC(=O)NC(CCC(C)C)c1c(-n2cccc2)sc2c1CCN(C)C2 (stereo unspecified) | x | x | -2% | x | 1% | 1%
CCc1ccc(NC(=O)CSCCO)cc1 | 20µM* | 10% | 6% | -4% | 1% | 6%
Clc1ccc(/C=N/N2CCN(Cc3ccccc3Cl)CC2)cc1 | x | 5% | 10% | -6% | -18% | -16%
O=C1OC(c2ccccc2)=N/C1=C\C=C\c1ccco1 | x | -13% | -4% | u | 14µM* | -12%
O=C(Cn1c2c(c(-c3ccccc3Cl)cc1=O)CCC2)NCCCN1CCOCC1 | x | u | 0% | x | x | -14%
O=[N+]([O-])c1ccc(Nc2nc(NCCO)nc(N3CCCC3)n2)cc1 | x | -2% | u | 1.6µM* | u | u
CCN(CC)S(=O)(=O)c1ccc(N2CCOCC2)c(NS(=O)(=O)c2ccc(C)c(C)c2)c1 | -5% | -6% | 1% | 0.89µM* | -5% | -16%
COc1ccc(-c2nc(C#N)c(NCCc3ccccc3)o2)cc1OC | u | u | u | u | u | 16µM*[quencher]
Cc1ccc(NC(=O)Cn2c(=O)oc3cc(S(=O)(=O)NCc4ccccc4)ccc32)cc1 | x | x | u | x | -2% | -7%
N#CC(c1ccc(Cl)nn1)c1ccccc1Cl (stereo unspecified) | -12% | -2% | 0% | 4µM* | -10% | -7%
COc1cc2c(cc1OC)CN(CCC(=O)c1ccc(Br)cc1)CC2 | x | u | 12% | 0.2µM* | u | 4%
CCOC(=O)C(CC)Sc1nc2c(c(=O)[nH]c(=O)n2C)n1CCc1ccccc1 (stereo unspecified) | 22µM* | -8% | -10% | 11µM* | -18% | -4%
COCCNC(=O)c1cc2cc(Cl)cc(Cl)c2oc1=O | x | -18% | -9% | 25µM* | -8% | -6%
CC(C)C1=CC2=CC[C@@H]3[C@@](C)(C(=O)O)CCC[C@]3(C)C2CC1 (stereo partly specified) | -10% | 35µM* | -6% | u | -12% | -9%
CN(C)c1ccc(C(c2nnnn2C(C)(C)C)N2CCN(C(=O)c3ccco3)CC2)cc1 (stereo unspecified) | x | -8% | -14% | u | 16µM* | u
O=C(CSc1ccc2nnc(-c3ccc(Cl)cc3)n2n1)N1CCc2ccccc21 | 14µM* | 3% | 4% | u | -12% | -2%
CC(C)CC(=O)n1sc(NC(=O)c2ccccc2)nc1=O | -17% | -2% | u | u | 22µM* | -20%
O=C(Nc1ccc(C(F)(F)F)cn1)Nc1cccs1 | x | 2% | 6% | x | -2% | -20%
Cc1ccc2c(c1)N(C(=O)N1CCC(C(=O)NCc3ccccc3F)CC1)CC(C)O2 (stereo unspecified) | x | x | 5% | x | -2% | u
